The record followed here is PubChem BioAssay (NCATS).

Where “and” joins values, the source holds several entries; their conditions need not be identical. Identical values can stand only once. A number with no mark means an inactive call. Results filed as inconclusive are left out. Calls of active or inactive are those of the source. Unless noted, the call rests on the fitted dose curve; in most records, active means well fitted curve in the direction sought with a large enough effect; inconclusive means small, poorly fitted or top-dose-only effect, or another doubt; inactive means no such curve, though single readings can be large; an effect the other way counts as inactive or inconclusive.

Chain of Nuclear receptor ROR-gamma (Homo sapiens) (P51449 whole entry, looked up): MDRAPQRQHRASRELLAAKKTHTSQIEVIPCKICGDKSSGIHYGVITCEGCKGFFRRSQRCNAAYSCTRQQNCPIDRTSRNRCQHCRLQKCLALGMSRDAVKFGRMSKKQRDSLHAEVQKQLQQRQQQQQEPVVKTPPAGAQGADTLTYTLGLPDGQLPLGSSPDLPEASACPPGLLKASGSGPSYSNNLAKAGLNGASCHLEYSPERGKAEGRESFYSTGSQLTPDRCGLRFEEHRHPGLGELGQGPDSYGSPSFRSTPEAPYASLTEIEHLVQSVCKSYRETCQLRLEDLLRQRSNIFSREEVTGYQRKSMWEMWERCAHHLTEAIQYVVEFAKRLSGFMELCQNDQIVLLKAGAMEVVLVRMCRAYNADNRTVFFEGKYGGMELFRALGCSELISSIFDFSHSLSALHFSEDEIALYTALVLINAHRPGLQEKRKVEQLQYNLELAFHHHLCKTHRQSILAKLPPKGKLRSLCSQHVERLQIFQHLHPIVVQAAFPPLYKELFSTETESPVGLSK

Tested on in the first test: not listed separately
Kind of test: qHTS assay to identify small molecules that stimulate interleukin-8 (IL-8) secretion (AID 651758; active means well fitted activation curve with a large enough effect in the signal ratio; the % refers to the signal ratio; further: 0% is about no effect). The settings on record: HTRF ratio (665/615); series mostly up to 92.2 µM; activation: at the top concentration. The gist of the method:
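Quantitative HTS in THP-1 monocytic cells at 2000 cells per well, with 16 hrs compound incubation at 37 C. IL-8 in the medium was then quantified by HTRF immunoassay, read after 1-3 hrs at room temperature.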
In general terms: In qHTS, concentration-response curves come from the screen itself.
On to `c1cc2ccc3cccc4ccc(c1)c2c34`, for which the “activation” value is 0.488%.

Regarding `Nc1ccc([N+](=O)[O-])cc1`, the “activation” value was 10.3%.

On to `O=[N+]([O-])c1c(Cl)c(Cl)cc(Cl)c1Cl`, for which the “activation” value was 17.8%. Still for that read-out and setting: in the case of `CCOP(=O)(NC(C)C)Oc1ccc(SC)c(C)c1` (configuration not stated) it was -18.7%.

Tested on in the next test: not listed separately
Kind of test: qHTS assay for environmental chemicals that activate the Aryl hydrocarbon Receptor (AhR) signaling pathway (AID 651777). Further: % of control where 0% means no effect; nearly all actives have a fitted effect of over 15% in size. The settings on record: 1A2-DRE human hepatoma cells, luciferase, 24 h; activation: hits give high values. A digest of the protocol: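 Quantitative HTS in stably transfected human liver-derived cells whose luciferase gene sits downstream of the CYP1A2 promoter and dioxin response element. After 24 hr exposure at 37 C, One-Glo luminescence was measured.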
Consider `CN(C)[C@@H]1C(=O)C(C(N)=O)=C(O)[C@@]2(O)C(=O)C3=C(O)c4c(O)cccc4[C@@](C)(O)[C@H]3[C@H](O)[C@@H]12`, for which the activation was 0.477% and 1.23% and -3.54%. Same read-out and setting: in the case of `O=C(Nc1ccccc1-c1ccc(Cl)cc1)c1cccnc1Cl` it was 0.984%; in that of `O=C(O)CCCOc1ccc(Cl)cc1Cl`, 4.85%. Same read-out and setting: in the case of `CCCN(CCC)c1c([N+](=O)[O-])cc(S(N)(=O)=O)cc1[N+](=O)[O-]` it was -1.72%.

The target in a further test is Peroxisome proliferator-activated receptor alpha (Homo sapiens) (UniProt Q07869). Kind of test: qHTS assay for small molecule agonists of the peroxisome proliferator-activated receptor alpha (PPARalpha) signaling pathway (AID 651778). Further: potency means the concentration at half of the fitted maximal effect. On max response: % of control where 0% means no effect. The settings on record: PathHunter PPARalpha complementation, chemiluminescence, 6 h; max response: hits give high values. The gist of the method: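 Cells plated at 2,000/well and held overnight at 37 C, 5% CO2, then compound added by pin tool for 6 hr; after PathHunter detection reagent and 60 min at room temperature, chemiluminescence from enzyme complementation was read.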
Chain of Peroxisome proliferator-activated receptor alpha (Homo sapiens) (Q07869 whole entry, looked up): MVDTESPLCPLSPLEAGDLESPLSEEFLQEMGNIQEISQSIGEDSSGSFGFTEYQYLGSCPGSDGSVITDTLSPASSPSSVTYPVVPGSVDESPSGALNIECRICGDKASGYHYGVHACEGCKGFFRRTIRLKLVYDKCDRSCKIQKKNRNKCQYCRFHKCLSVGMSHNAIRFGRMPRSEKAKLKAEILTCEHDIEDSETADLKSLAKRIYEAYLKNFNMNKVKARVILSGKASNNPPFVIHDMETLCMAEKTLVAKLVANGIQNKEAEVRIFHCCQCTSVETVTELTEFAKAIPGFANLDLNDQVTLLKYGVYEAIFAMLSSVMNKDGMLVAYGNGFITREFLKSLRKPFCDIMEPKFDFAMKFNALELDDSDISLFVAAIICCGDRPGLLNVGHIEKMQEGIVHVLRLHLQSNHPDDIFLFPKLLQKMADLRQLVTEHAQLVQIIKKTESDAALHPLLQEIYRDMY
As for `CN(C)[C@@H]1C(=O)C(C(N)=O)=C(O)[C@@]2(O)C(=O)C3=C(O)c4c(O)cccc4[C@@](C)(O)[C@H]3[C@H](O)[C@@H]12`, the max response was -3.16% and 0.185% and -4.32%. Consider `CC(C)Oc1cccc(NC(=O)c2ccccc2C(F)(F)F)c1`, for which the max response was 3.69%. `O=C(Nc1ccccc1-c1ccc(Cl)cc1)c1cccnc1Cl`: the max response is 0.0876%. The same measure, in the same setting: in the case of `CCCCC(CC)COC(=O)c1ccccc1C(=O)OCC(CC)CCCC` (configuration not stated) it was -1.13% and 3.57%; in that of `c1cc2ccc3cccc4ccc(c1)c2c34`, -3.14% and -4.98%; in that of `C=CCC1=C(C)C(OC(=O)C2C(C=C(C)C)C2(C)C)CC1=O` (configuration not stated), 4.18%. Still for that read-out and setting: to `CCCCCCCCCCCCCCCC[N+](C)(C)C` belongs 1.77% and -0.579%; to `Nc1ccc([N+](=O)[O-])cc1`, -2.66%; to `O=C(O)CCCOc1ccc(Cl)cc1Cl`, 5.21%. Still for that read-out and setting: to `CCCCCCCCc1ccc(O)cc1` belongs 18.3% and 5.8%; to `COCCOCCO`, -0.0911% and 0.363%.

For `Cc1cc(O)ccc1Cl`, the max response was -2.23%.

Regarding `O=C(O)C(Cl)Cl`, the max response was -0.693% and -4.76%. On the same count and under the same terms, to `Nc1ccc(Cl)cc1` belongs 8.91%. On the same count and under the same terms, to `O=[N+]([O-])/N=C1\NCCN1Cc1ccc(Cl)nc1` belongs -0.352%; to `OCCCBr`, -3.35%.

Consider `Nc1ccc(Sc2ccc(N)cc2)cc1`, for which the max response is -3.47% and -0.953%. For the compound `O=C(O)c1cc(Oc2ccc(C(F)(F)F)cc2Cl)ccc1[N+](=O)[O-]`, the max response was -3.73%. On the same count and under the same terms, to `CCO/N=C(\CC)C1=C(O)CC(c2c(C)cc(C)cc2C)CC1=O` (configuration not stated) belongs -0.461%; to `O=[N+]([O-])c1c(Cl)c(Cl)cc(Cl)c1Cl`, 0.293%; to `CCCCCCCCCC(CC)c1ccc(S(=O)(=O)O)cc1` (configuration not stated), 1.36%. Same read-out and setting: to `Nc1c(Cl)c(Cl)c(Cl)c(Cl)c1Cl` belongs -0.704%.

Consider `CCCCC(CC)COC(=O)c1ccccc1C(=O)O` (configuration not stated), for which the Potency is 28.2 µM (active). Turning to `CC(=O)[O][Hg][c]1ccccc1`, the max response was -13.3% and -4.57%. Same read-out and setting: to `O=C(O)COc1nc(Cl)c(Cl)cc1Cl` belongs -3.53%; to `CCCN(CCC)c1c([N+](=O)[O-])cc(S(N)(=O)=O)cc1[N+](=O)[O-]`, 9.4%. Still for that read-out and setting: to `CCOP(=O)(NC(C)C)Oc1ccc(SC)c(C)c1` (configuration not stated) belongs 2.22% and -0.0211%.

The target in the next test is Nuclear receptor ROR-gamma (Homo sapiens) (UniProt P51449). Kind of test: qHTS assay for small molecule antagonists of the retinoid-related orphan receptor gamma (ROR-gamma) signaling pathway (AID 651802). Further: nearly all actives have a fitted effect of over 60% in size. Further: potency means the concentration at half of the fitted maximal effect.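 On activity change, negative = inhibition: CHO cells with doxycycline-induced ROR-gamma expression; luciferase reporter luminescence driven by ROR response element; on the % scale 0 is the no-effect control and ±100 the full control effect.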 The settings on record: ROR-gamma antagonist cell reporter assay; series mostly up to 92.2 µM; activity change, negative = inhibition: at the top concentration. The gist of the method:
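Luminescence (One-Glo, 30 min RT) measured 16 h after compound addition and doxycycline induction at 37C. Reporter: RORE-luciferase under TET-inducible ROR-gamma in CHO cells.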
On to `c1cc2ccc3cccc4ccc(c1)c2c34`, for which the “activity change, negative = inhibition” value was 25.1%. Still for that read-out and setting: to `Nc1ccc([N+](=O)[O-])cc1` belongs 19.8%; to `Nc1cccc2c(N)cccc12`, 160%. Turning to `CCCCCCCCc1ccc(O)cc1`, the “activity change, negative = inhibition” value was -18.8%.

For `O=C(O)C(Cl)Cl`, the “activity change, negative = inhibition” value is -5.58%. As for `Nc1ccc(Cl)cc1`, the “activity change, negative = inhibition” value was -0.479%.

For the compound `OCCCBr`, the “activity change, negative = inhibition” value is 5.47%. Consider `Nc1ccc(Sc2ccc(N)cc2)cc1`, for which the “activity change, negative = inhibition” value was 39.4%. Same read-out and setting: in the case of `O=[N+]([O-])c1c(Cl)c(Cl)cc(Cl)c1Cl` it was 23.5%. As for `CC(=O)[O][Hg][c]1ccccc1`, the Potency is 0.531 µM (active). As to `CCOP(=O)(NC(C)C)Oc1ccc(SC)c(C)c1` (configuration not stated), the “activity change, negative = inhibition” value was -19.3%.

Take `Brc1ccccc1-c1ccccc1`: the “activity change, negative = inhibition” value was 22.3%.
